Measurements from PubChem BioAssay (NCATS).
Inconclusive results are not listed. Entries that show only a call come without a potency. Activity calls are given as the source filed them. Calls come from the whole dose curve; as a rule, active = well fitted inhibition curve with a large enough effect; inconclusive = small, poorly fitted or top-dose-only effect; inactive = no such curve, though single readings can be large or run the other way.

Test: BET inhibitor-based combinations targeting novel dependencies in MECOM-rearranged (r) AML: OCI-AML3 cell line (AID 2202232); note: nearly all actives have a fitted effect of over 35% in size
Settings: CellTiter-Glo luminescence, 48 h; Potency: OCI-AML3 viability; series mostly up to 46 µM
Description: Ecotropic viral insertion site 1 (EVI1) is located on chromosome 3q26.2 as part of the MECOM (MDS and EVI1 complex) locus. Under normal hematopoiesis, EVI1 is a regulator of hematopoietic stem cell maintenance and self-renewal and EVI1 levels decrease as the cells differentiate. In approximately 5-10% of de novo acute myeloid leukemia (AML) EVI1 is aberrantly expressed, including Chromosomal inv(3)(q21;q26.2) or t(3;3)(q21;q26.2) alterations (MECOM-r) that account for about 50% of AML with EVI1 overexpression 31. AMLs with high levels of EVI1 have a poor prognosis and an overall survival time averaging between 10-14 months. EVI1 overexpression confers resistance in leukemia cells, highlighting the need to develop new targeted therapies for EVI1 overexpressing AMLs.
Here, we performed an unbiased chemical drug screening by evaluating the single agent activity of a collection of 2,480 oncology-focused, approved and investigational drugs (NCATS Mechanism Interrogation Plates, MIPE v5.0) against a panel of seven AML cell lines. These included four MECOM-r cell-lines (AML-191, AML-194, UCSD-AML1 and HNT-34) and three non-MECOM-r AMLs (MV4-11, OCI-AML3 and SET-2). Exploiting the mechanistic redundancy built in the library, we identified target-level sensitivities in MECOM-r AML cells and relative activity as compared to other AML subtypes.
A collection of 2480 mechanistically annotated dugs (MIPE v5.0) was used to screen four 3q26.2 rearranged AML cell lines and three non-3q26.2 rearranged AML cell lines. This library purposely exploits redundancy by including multiple inhibitors of key onco-targets, while simultaneously encompassing mechanistic diversity, targeting more than 800 distinct mechanisms of action. Briefly, cells were seeded in 5 uL of growth media using a Multidrop Combi dispenser into 1536 well white polystyrene tissue culture treated plates (Corning) at a density of 500cells/well. For each cell-line, for each of the 2480 drugs in MIPE v5.0 library, an 11-point dose curve was generated via a 1536 pin-tool. Plates were incubated for 48 hr at standard incubator conditions, covered by a stainless steel gasketed lid to prevent evaporation. Cell viability was determined by luminescence based, Cell Titer Glo assay (Promega). In detail, 3 uL of Cell Titer Glo were added to each well and plates were incubated at room temperature for 15 min with a stainless-steel lid in place. Luminescence readings were taken using a Viewlux (PerkinElmer) with a 2 s exposure time per plate. Compound dose-response curves were normalized to DMSO and empty well controls on each plate. Quantitative drug activity data from dose-response curves was determined utilizing area Under the Curve (AUC) and Z-transformed AUC (Z-AUC, a mean-centering transformation applied to each individual cell-line screened).
Potency is the fitted concentration of half-maximal effect.

| SMILES | Potency |
| --- | --- |
| CCN(CC)C(=O)c1ccc(C2=CC3(CCNCC3)Oc3cccc(O)c32)cc1 | inactive |
| O=S(=O)(F)Cc1ccccc1 | inactive |
| C[C@]12CC[C@H](O)CC1=CC[C@@H]1[C@@H]2CC[C@]2(C)C(=O)CC[C@@H]12 | inactive |
| CC(N[C@H]1C[C@@H]1c1ccccc1)c1ccc2c(c1)OCCO2 (stereo not given in full) | inactive |
| O=C(O)CNC(=O)C1C(=O)N(C2CCCCC2)C(=O)N(C2CCCCC2)C1=O | inactive |
| C[C@]12COC(=O)C[C@@H]1CC[C@@H]1[C@@H]2CC[C@@]2(C)[C@H]1CC[C@]2(C)O | inactive |
| C[C@]12CC[C@@H]3[C@@H](CCC4=CC(=O)CC[C@@H]43)[C@@H]1CC[C@@H]2OC(=O)CCc1ccccc1 | inactive |
| CN1[C@H]2CC(O)C[C@H]1[C@H]1O[C@H]12 (stereo not given in full) | inactive |
| COc1cc2cc(c1Cl)N(C)C(=O)C[C@H](OC(=O)C(C)C)[C@]1(C)O[C@@H]1[C@H](C)[C@@H]1C[C@@](O)(NC(=O)O1)[C@H](OC)/C=C/C=C(\C)C2 | inactive |
| Fc1ccc(C(OCCN2CCN(CCCc3ccccc3)CC2)c2ccc(F)cc2)cc1 | 29500 nM (active) |
| C/C1=C/C[C@@H](/C(C)=C/c2csc(C)n2)OC(=O)C[C@H](O)C(C)(C)C(=O)[C@H](C)[C@@H](O)[C@@H](C)CCC1 | 59 nM (active) |
| COC12C(COC(N)=O)C3=C(C(=O)C(C)=C(N)C3=O)N1CC1C2N1C (stereo not given) | inactive |
| O=P1(N(CCCl)CCCl)NCCCO1 (stereo not given) | inactive |
| O=C(N[C@H]1CN2CCC1CC2)c1ccc(Cl)cc1 | inactive |
| CC1=C(O)C(=O)C=C2C1=CC=C1[C@@]2(C)CC[C@@]2(C)[C@@H]3C[C@](C)(C(=O)O)CC[C@]3(C)CC[C@]12C | 742 nM (active) |
| CC[C@@H](C(N)=O)N1CCCC1=O | inactive |
| CN[C@@H]1Cc2cccc3[nH]c(=O)n(c23)C1 | inactive |
| CC(C)[C@]12O[C@H]1[C@@H]1O[C@]13[C@]1(O[C@H]1C[C@H]1C4=C(CC[C@@]13C)C(=O)OC4)[C@@H]2O | 29.5 nM (active) |
| CNCC(O)c1ccc(O)cc1 (stereo not given) | inactive |
| CC(=O)OC[C@H]1O[C@@H]([S-])[C@H](OC(C)=O)[C@@H](OC(C)=O)[C@@H]1OC(C)=O.CC[PH+](CC)CC.[Au] | 296 nM (active) |

| SMILES | Potency |
| --- | --- |
| CO/C1=C/C(C)=C\[C@@H](C)[C@@H](O)[C@@H](C)C/C(C)=C\C=C/[C@H](OC)[C@@H]([C@@H](C)[C@@H](O)[C@H](C)[C@@]2(O)C[C@@H](O)[C@H](C)[C@@H](C(C)C)O2)OC1=O | 124 nM (active) |
| N[C@@H]1C[C@H]1c1ccccc1 | inactive |
| C/C=C(\C)C(=O)N[C@@H](c1ccccc1)[C@@H](O)C(=O)O[C@H]1C[C@@]2(O)[C@@H](OC(=O)c3ccccc3)[C@@H]3[C@]4(OC(C)=O)CO[C@@H]4C[C@H](O)[C@@]3(C)C(=O)[C@H](OC(C)=O)C(=C1C)C2(C)C | 13.2 nM (active) |
| COC[C@@H](NC(C)=O)C(=O)NCc1ccccc1 | inactive |
| CC(O)(CS(=O)(=O)c1ccc(F)cc1)C(=O)Nc1ccc(C#N)c(C(F)(F)F)c1 (stereo not given) | 4.2 nM (active) |
| COC1(CS(=O)c2ccccc2)CCN(CCc2c[nH]c3ccc(F)cc23)CC1 (stereo not given) | 14800 nM (active) |
| CC1(C)C(=O)N(c2ccc(C#N)c(C(F)(F)F)c2)C(=S)N1Cc1ccc(-c2cn[nH]n2)cc1 | 11800 nM (active) |
| CC(C)(C)c1cc(C=C(C#N)C#N)cc(Br)c1O | 23500 nM (active) |
| O=c1[nH]c2ccccc2n1CCCN1CCC(n2c(=O)[nH]c3cc(Cl)ccc32)CC1 | inactive |
| C[C@@H]1CC[C@H]2[C@@H](C)C(=O)O[C@@H]3O[C@@]4(C)CC[C@@H]1[C@]32OO4 | 1180 nM (active) |
| CCN1CCN(C(=O)Cc2ccc(Nc3ncc(F)c(Nc4ccc(C(=O)Nc5ccccc5Cl)cc4)n3)cc2)CC1 | 2950 nM (active) |
| O=C(O)c1nn(Cc2ccc(Cl)cc2Cl)c2ccccc12 | inactive |
| Cc1cccc(C)c1NC(=O)CN1CCCC1=O | inactive |
| CC(=O)c1c(O)c(C)c(O)c(Cc2c(O)c3c(c(C(=O)/C=C/c4ccccc4)c2O)OC(C)(C)C=C3)c1O | inactive |
| CCOC(=O)Nc1ccc(NCc2ccc(F)cc2)cc1N | inactive |
| CCNC(=O)C[C@@H]1N=C(c2ccc(Cl)cc2)c2cc(OC)ccc2-n2c(C)nnc21 | 742 nM (active) |
| CN1C(=O)[C@@H](NC(=O)[C@H](CCC(F)(F)F)[C@H](CCC(F)(F)F)C(N)=O)N=C(c2ccccc2)c2ccccc21 | inactive |
| C/C(O)=C(\C#N)C(=O)Nc1cc(Br)ccc1Br | inactive |
| CSCC[C@@H](NC(=O)[C@@H](Cc1ccccc1)NC(=O)CNC(=O)CNC(=O)[C@@H](N)Cc1ccc(O)cc1)C(=O)O | inactive |
| C[C@@H]1CC[C@@]2(OC1)O[C@H]1C[C@H]3[C@@H]4CC=C5C[C@@H](O[C@@H]6O[C@H](CO)[C@@H](O[C@@H]7O[C@@H](C)[C@H](O)[C@@H](O)[C@H]7O)[C@H](O)[C@H]6O[C@@H]6O[C@@H](C)[C@H](O)[C@@H](O)[C@H]6O)CC[C@]5(C)[C@H]4CC[C@]3(C)[C@H]1[C@@H]2C | 7420 nM (active) |
